Bim-Mcl-1 – human Bim-Mcl-1 interaction inhibition. inhibition, % at 10 µM. Q07820. hit rate 0.1% among 190,000. Bead-based flow cytometry, Bim peptide-Mcl-1 binding; in the data active = inhibition above about 40%;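 also: 0% = no compound tracer wells and 100% = peptide blocker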
Target sequence (Q07820 whole entry, looked up): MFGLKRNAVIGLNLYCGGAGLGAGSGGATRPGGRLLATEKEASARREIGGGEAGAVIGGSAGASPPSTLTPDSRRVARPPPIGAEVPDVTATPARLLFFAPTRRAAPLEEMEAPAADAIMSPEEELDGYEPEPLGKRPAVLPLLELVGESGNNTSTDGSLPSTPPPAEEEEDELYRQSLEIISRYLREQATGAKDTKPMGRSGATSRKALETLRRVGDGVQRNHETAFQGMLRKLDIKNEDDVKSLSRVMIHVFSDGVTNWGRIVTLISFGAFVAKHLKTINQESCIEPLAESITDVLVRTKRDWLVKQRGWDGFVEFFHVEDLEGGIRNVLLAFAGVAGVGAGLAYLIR
Mcl1 Noxa PPI – disrupts binding of human Mcl-1 to Noxa peptide | Q07820 | TR-FRET Mcl-1/Noxa peptide binding, 2 h | inhibition, % at 21.7 µM | hit rate 1.5% among 220,000;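 active = compounds that cut the protein-peptide binding signal by more than 50% relative to plate controls in a single-dose test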;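 also: His-tagged Mcl-1 with rhodamine Noxa BH3 peptide and terbium anti-His antibody; 0% = Mcl-1 plus Noxa peptide wells and 100% = peptide-only wells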
Mcl1 Bid PPI – Mcl-1/Bid interaction inhibition. TR-FRET Mcl-1/Bid-Dy647 peptide binding, 1536-well. inhibition, % at 21.7 µM. hit rate 0.97% among 220,000;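 active = compounds that cut the binding signal by more than half at the single screening dose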;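 also: His-tagged Mcl-1 with europium anti-His antibody binding Bid BH3 peptide; 0% = Mcl-1 plus peptide wells and 100% = peptide-only wells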
eIF4E-4G inh – eIF4E/eIF4G interaction inhibition in translation initiation | P63073+Q04637 | TR-FRET eIF4E-eIF4GI(517-606) binding, 2 h | inhibition, % at 21.7 µM | hit rate 0.37% among 220,000 | AID 782;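 also: 0% = full FRET control wells and 100% = background wells lacking eIF4GI fragment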
NCF1 inh – blocks human p47phox regulatory protein of NADPH oxidases; p47phox/p22phox peptide binding, fluorescence polarization, 2 h; inhibition, % at 24.7 µM; hit rate 0.53% among 220,000; AID 1274;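 also: 0% = p47phox with labelled peptide and 100% = labelled peptide alone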
14-3-3 Bad PPI – disrupts binding of bovine 14-3-3 zeta to phospho-Bad peptide | AID 781 | hit rate 0.71% among 220,000 | inhibition, % at 21.7 µM | TR-FRET 14-3-3zeta/Dy647-pBad peptide displacement, 1 h;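 active = inhibition above about 70%, limit read from the data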;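 also: 0% = full 14-3-3 plus peptide FRET controls and 100% = background without 14-3-3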
Target sequence (P63103 whole entry, looked up): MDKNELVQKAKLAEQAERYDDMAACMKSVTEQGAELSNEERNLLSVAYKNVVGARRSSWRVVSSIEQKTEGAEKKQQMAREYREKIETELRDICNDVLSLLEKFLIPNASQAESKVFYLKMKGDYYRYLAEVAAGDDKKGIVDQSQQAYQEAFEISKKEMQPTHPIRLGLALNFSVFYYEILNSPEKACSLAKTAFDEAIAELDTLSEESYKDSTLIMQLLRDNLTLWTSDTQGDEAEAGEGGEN
An asterisk follows results filed as active; x = not tested or not shown; [ ] = remark or other dose. A selection: hits, their analogues and other compounds. The true share with any hit is near 3.4%.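 The calls were made as follows, unless noted: active = inhibition above about 30% (limit read from the data); inactive = the rest.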

SMILES	Bim-Mcl-1	Mcl1 Noxa PPI	Mcl1 Bid PPI	eIF4E-4G inh	NCF1 inh	14-3-3 Bad PPI
COC(=O)c1c(-c2ccc(C)cc2)csc1NC(=O)c1c(-c2ccccc2)noc1C	-9	-43	-41	21	-52	-17
O=c1c2ccccc2nc(COc2ccccc2)n1/N=C/c1cn[nH]c1-c1ccccc1	-5	-14	56*	-1	19	37
COCCn1c(C)cc(C2=NNC(=Nc3ccc(Cl)cc3Cl)SC2)c1C	-2	6	-23	-10	-38	72*
CC/C(=C(\c1ccc(O)cc1)c1ccc(OCCN(C)C)cc1)c1ccccc1	-2	21	6	20	25	18
O=C(O)CCCC(=O)NCc1ccccn1	1	7	-3	1	-5	-16
CSc1ccccc1NC(=O)CN(C)CC(=O)Nc1ccc(N2CCOCC2)cc1	48*	3	-23	1	3	0
O=c1oc2cc(O)ccc2cc1-c1nc2c(s1)CCc1ccccc1-2	x	54*	-37	-5	-35	3
COc1cc(/C=C2\C(=O)NN(c3ccc(C)cc3)C2=O)cc([N+](=O)[O-])c1O	3	26	-18	4	-25	-3
Cc1ccc(NC(=O)CSCC(=O)NCCc2ccccn2)c(C)c1	-2	10	-24	0	-5	-6
CC(=O)Nc1ccc(OCc2nnc(-c3ccc(Cl)cc3)o2)cc1	0	11	3	2	-14	-11
CC1(c2ccccc2)CC(C)(C)N2C(=O)/C(=C3\SC(=S)NC3=O)c3cccc1c32 (stereo not given)	-9	111*	93*	28	14	18
O=C(Oc1ccc2c(c1)OCO2)c1cc2c(s1)CCC2	-1	57*	-42	0	-1	-6
COc1ccc(C(CC(=O)N2CCCCC2)c2c(OC)cc(OC)c3c(-c4ccccc4)cc(=O)oc23)cc1 (stereo not given)	x	63*	-102	26	-10	21
COc1ccc(C(=O)Nc2c(C(C)(C)C)nn(C)c2C(C)(C)C)cc1	x	-1	-2	4	-9	0
COc1ccc2[nH]c(=O)c(CN(Cc3cccs3)C(=S)NCC3CCCO3)cc2c1 (stereo not given)	x	29	-139	71*	-10	2
O=C1CN(C(=O)c2cccs2)c2ccccc2N1	5	-5	-15	47*	4	53
O=C(NNC(=S)Nc1ccc(F)cc1)C1[C@H]2CCCC[C@@H]12 (stereo not given in full)	x	-65	-188	2	-6	-7
Cc1nc(N2CCN(C)CC2)c2sc(=S)n(-c3ccccc3)c2n1	-2	-1	-9	5	-10	-3
O=C(c1ccccc1)N1CCN(Cc2ccccc2Br)CC1	-1	32	84*	9	-14	46
O=C(/C=C/c1ccccc1)/C=C/c1ccccc1	-4	13	-2	4	6	-3
Oc1[nH]c(=S)sc1/C=C1\C(c2ccccc2)=Nc2ccccc21	-6	81*	-3	1	32*	-9
O=c1c2cccc3c2c(nn1CN1CCOCC1)-c1ccccc1-3	3	0	-4	15	-4	-7
COc1ccc(OCc2nc(N)nc(Nc3ccccc3)n2)cc1	-4	15	5	6	-8	-3
NC(=O)c1nn(-c2ccc(Cl)cc2Cl)c(=O)cc1O	-1	3	-29	2	-1	-16
O=C1CC(N2CCN(S(=O)(=O)c3ccccc3)CC2)C(=O)N1c1ccccc1 (stereo not given)	x	92*	-8	-2	-166	3
SMILES	Bim-Mcl-1	Mcl1 Noxa PPI	Mcl1 Bid PPI	eIF4E-4G inh	NCF1 inh	14-3-3 Bad PPI
COc1cc(C(=O)Nc2nc3ccc4nc(C)sc4c3s2)cc(OC)c1OC	-3	12	4	-4	-12	8
COC(=O)CCC(=O)OC1(C)C(=O)C2=COC(c3ccc(OC)cc3)=CC2=C(Br)C1=O (stereo not given)	x	50*	-41	19	-11	13
Cc1cc(CNC(=S)Nc2ccc(Br)cc2Cl)nn1C	-2	22	-13	-2	-22	-10
CCOc1ccc(OCC)c(S(=O)(=O)NCc2ccc3c(c2)OCO3)c1	-1	-17	-15	-3	66*	-11
Nc1cccc(/C=C/c2ccncc2)c1	x	-6	-26	-6	-6	-2
COCC(=O)Nc1ncc(S(=O)(=O)c2ccc([N+](=O)[O-])cc2)s1	-1	0	68*	1	-1	10
CCCc1ccc(/C=C2\C(=O)c3ccccc3C(O)=C2C(=O)OCC)cc1	-5	88*	40	3	3	6
COCCn1nnnc1C(c1ccc2ncccc2c1)N1CCN(c2ccccc2F)CC1 (stereo not given)	3	29	33	2	1	76*
C/C(CC(=O)Nc1cccc(Cl)c1Cl)=N\NC(=O)c1ccccc1C	-5	-15	-6	4	-6	-15
Cc1ccc(C2C(/C=C3/SC(=S)NC3=O)=C(c3cccs3)Oc3ccccc32)cc1 (stereo not given)	4	90*	2	-2	-45	1
Cc1nc2nc(-c3cccs3)cn2nc1C	0	62*	-27	-11	-33	-1
CN1CCC/C1=C1/C(=O)N(c2ccccc2)N=C1NC(=O)Nc1cccc(Cl)c1	0	9	-25	3	-14	-3
COc1cc(/C=N/NC(=O)c2cc(-c3ccco3)nc3ccccc23)cc(OC)c1O	x	82*	-23	14	-10	7
CCCCN(CC)CCCNC(=O)CC1Oc2ccccc2NC1=O (stereo not given)	3	27	-10	-21	-6	-8
COC(=O)c1cccc(NC(=S)NCc2ccc(F)cc2)c1	0	14	-64	-1	2	-9
O=C1CCCC(=O)N1c1ccc(O)cc1	-2	2	-24	-4	-9	-10
Cc1ccc(-c2nc(N3CCOCC3)sc2C(=O)N2CCCCC2)cc1	-3	13	98*	-2	0	13
Cc1ccc(-n2c(C)n[nH]c2=S)cc1C	-7	12	97*	9	-5	-7
CC(C)(C)N=C1NN=C(c2ccc(Cl)cc2)CS1	x	5	-33	-10	-1	-1
Cc1nc(-c2ccccc2)sc1C(=O)CSc1ccc(Br)cc1	-2	-15	-2	-30	-8	-1
CCOC(=O)c1c(CSc2ccc(C)cc2)n(C)c2cc(Br)c(O)c(CN(C)C)c12	2	86*	27	9	0	-5
CCOC(=O)c1ccc(S(=O)(=O)N2CCNCC2)cc1	-7	11	54*	-10	-2	4
